Test results: PubChem BioAssay (EPA / NIEHS)
The source made the active and inactive calls. The calls were made as follows: active = hit-call score of the fitted dose curve at least 0.9, where 1 is the maximum; inactive = score below 0.9.

test: CCTE_Shafer_MEA_acute_per_burst_spike_number_mean: CCTE's Neural Acute Assay for Average Number of Spikes Per Burst, Shafer Lab (AID 2284015);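 also: hits are decreases in mean spikes per burst versus baseline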
Experimental: CCTE_Shafer_MEA_acute assay is conducted using Axion Biosystems 48 well microelectrode array (MEA) plates and Maestro recording system. Each well of the MEA plate contains a grid of 16 microelectrodes embedded in the culture surface. Electrically active cells, such as neurons, can be cultured over the electrodes, and electrical activity in these cells can be recorded extracellularly. The spontaneous firing of neurons is captured from each electrode on a microsecond timescale providing both temporally and spatially precise data. […] The CCTE_Shafer_MEA_acute assay uses primary cultures of rat cortical neurons. As these cultures mature over time, neural networks develop functional activity and form cohesive networks in which electrical activity can be highly coordinated. Baseline 40-minute recordings are made on days post-plating 13 or 15, followed by a secondary 40-minute recording after chemical exposure.CCTE_Shafer_MEA_acute_per_burst_spike_number_mean is a component of the CCTE_Shafer_MEA_acute assay. It measures the average number of spikes (action potential firings) in a single-electrode burst (temporally-clustered group of spikes) during a recording in a microelectrode array (MEA) using Axion Biosystems Maestro 768 channel amplifier with the AxIS adaptive spike detector. The recordings before and after chemical treatment are used to calculate a percent change in the mean number of spikes per burst in each well.Data from the assay component CCTE_Shafer_MEA_acute_per_burst_spike_number_mean was analyzed into 1 assay endpoint. This assay endpoint, CCTE_Shafer_MEA_acute_per_burst_spike_number_mean, was analyzed in the negative analysis fitting direction relative to DMSO as the negative control and baseline of activity. Using a type of functional reporter, gain or loss-of-signal activity can be used to understand electrical activity.
Spontaneous activity in the cortical cultures was recorded using an Axion Biosystems Maestro 768 channel amplifier and Axion Integrated Studios (AxIS) v1.8 (or later) software. The amplifier recorded from all channels simultaneously (gain = 1200 x; sampling rate = 12.5 kHz/channel): raw signals were filtered with a Butterworth band-pass filter (300-5000 Hz), which filters out slower local field potentials leaving only fast potentials, i.e., "spikes", arising from extracellular currents associated with action potentials (Pine 2006; Wheeler and Nam 2011). On-line spike detection of filtered signals was conducted with the AxIS adaptive spike detector, using a threshold of 8x the root mean squared (rms) noise on each channel. Any electrodes with rms noise levels greater than 5 uV were grounded (e.g., no data were recorded). Once grounded, an electrode was grounded for the duration of the experiment. All recordings were conducted at 37 C. Wells were deemed usable if on the day of the exposure >/= 10 electrodes were active (defined as >/= 5 spikes/min). On DIV 13 or 15, a minimum of three wells from one cortical culture preparation were treated with each compound (0.03-40 uM). Prior to recording baseline activity, each mwMEA plate was placed in the Maestro at 37 C and allowed to sit for 20 min while firing rates stabilized. Baseline activity (40 min) was recorded before the addition of each compound. An additional 40 min of spontaneous activity was recorded in the presence of each compound. Changes in network parameters relative to baseline were assessed following compound treatment.

outcome, inactive:
Cc1[nH]cnc1C[C@H]1CCc2c(C)c3ccccc3n2C1=O
COc1ccc2sc(C(=O)Nc3nnn[nH]3)c(OC(C)C)c2c1
CCCN(C1CCN(C(=O)C2CCNCC2)CC1)[C@@H]1CCc2ccc(OC)cc2C1
On1ccccc1=S
Cn1cnc([N+](=O)[O-])c1Sc1ncnc2nc[nH]c12
CCCCCCCCCCCCc1ccccc1
CC[C@H]1CC[C@H](NCc2cc3c(cc2OC)[C@H]2C[C@H]2C(=O)N3C)[C@H](c2ccccc2)N1
O=P(OC(CCl)CCl)(OC(CCl)CCl)OC(CCl)CCl
CCOC(=O)c1ccc(C2CCC(NC[C@H](O)COc3ccc(O)c(NS(C)(=O)=O)c3)CC2)cc1 (stereo partly drawn)
CC(C)=CCCC(C)=CC=O
CC[C@H]1OC(=O)[C@H](C)[C@@H](O[C@H]2C[C@@](C)(OC)[C@@H](O)[C@H](C)O2)[C@H](C)[C@@H](O[C@@H]2O[C@H](C)C[C@H](N(C)C)[C@H]2O)[C@](C)(O)C[C@@H](C)C(=O)[C@H](C)[C@@H](O)[C@]1(C)O
COc1cccc(-c2ccc(/C=C\CN3CCCCCC3)cc2Cl)c1
O=C(O)c1cc(N=Nc2ccc(S(=O)(=O)Nc3ccccn3)cc2)ccc1O
O=C(O)CCN(C1(C(=O)NO)CCCC1)S(=O)(=O)c1ccc(Oc2ccc(F)cc2)cc1
CCCCC(CC)COC(=O)CCCCCCCCC(=O)OCC(CC)CCCC (stereo not drawn)
CCC(C)(C)C(=O)O[C@H]1C[C@@H](C)C=C2C=C[C@H](C)[C@H](CC[C@@H]3C[C@@H](O)CC(=O)O3)[C@H]21

AC50, active:
Cn1c(=O)c2c(ncn2C)n(C)c1=O 31.8 µM
CCCCCCc1ccc(O)cc1O 20 µM
